Measured values as given in PubChem BioAssay AID1159580 (chemical genetic matrix, 2015).
The campaign covered roughly 5,500 compounds. About 2,000 (36%) were called active. Inconclusive results (about 18%) are left out. Cut-off read from the data, not from the text of the source: active = normalized growth mostly below about 0.91 (no sharp cut-off); inconclusive = no clear call, values can overlap the other calls; inactive = mostly above about 0.92. Some of the results follow.

Assay: chemical genetic growth profiling, strain panel (AID 1159580);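 note: tested at 20 µM; growth read once vehicle control cultures reached saturation at 30 °C; 1 = growth at the plate median or of vehicle wells; lower values mean less growth of the strain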
Conditions: growth OD

Measured: normalized growth

O=C(O)c1cc2cc(Cl)ccc2[nH]1
inactive: S. cerevisiae deletion strains, locus YJR075W, strain HOC1, hits give low values 1.05 | S. cerevisiae deletion strains, locus YKL009W, strain mrt4, hits give low values 1.01 | S. cerevisiae deletion strains, locus YKL068W, hits give low values 0.98 | S. cerevisiae deletion strains, locus YKL085W, strain MDH1 (second series), hits give low values 1.02 | S. cerevisiae deletion strains, locus YKL085W, strain MDH1, hits give low values 1.02 | S. cerevisiae deletion strains, locus YKL160W, strain elf1, hits give low values 1 | S. cerevisiae deletion strains, locus YKL190W, strain CNB1, hits give low values 1.01 | S. cerevisiae deletion strains, locus YKR001C, strain vps1, hits give low values 0.984 | S. cerevisiae deletion strains, locus YKR026C, strain gcn3, hits give low values 0.963 | S. cerevisiae deletion strains, locus YKR091W, strain srl3, hits give low values 0.994 | S. cerevisiae deletion strains, locus YLL001W, strain dnm1, hits give low values 0.966 | S. cerevisiae deletion strains, locus YLL026W, hits give low values 0.98 | S. cerevisiae deletion strains, locus YLL041C, strain sdh2, hits give low values 0.988 | S. cerevisiae deletion strains, locus YLR027C, strain aat2, hits give low values 0.992 | S. cerevisiae deletion strains, locus YLR039C, strain RIC1, hits give low values 1.04 | S. cerevisiae deletion strains, locus YLR058C, strain SHM2, hits give low values 1.01 | S. cerevisiae deletion strains, locus YLR102C, strain apc9, hits give low values 0.98 | S. cerevisiae deletion strains, locus YLR113W, strain HOG1, hits give low values 0.944 | S. cerevisiae deletion strains, locus YLR221C, strain rsa3, hits give low values 0.991 | S. cerevisiae deletion strains, locus YLR258W, strain gsy2, hits give low values 0.989 | S. cerevisiae deletion strains, locus YLR262C, strain YPT6 (second series), hits give low values 0.994 | S. cerevisiae deletion strains, locus YLR262C, strain YPT6, hits give low values 1.06 | S. cerevisiae deletion strains, locus YLR268W, strain sec22, hits give low values 1 | S. cerevisiae deletion strains, locus YLR320W, strain mms22, hits give low values 0.987 | S. cerevisiae deletion strains, locus YLR330W, strain CHS5, hits give low values 1 | S. cerevisiae deletion strains, locus YLR342W, strain FKS1 (second series), hits give low values 1.01 | S. cerevisiae deletion strains, locus YLR342W, strain FKS1, hits give low values 0.991 | S. cerevisiae deletion strains, locus YLR357W, strain rsc2, hits give low values 0.953 | S. cerevisiae deletion strains, locus YLR370C, strain arc18, hits give low values 0.981 | S. cerevisiae deletion strains, locus YLR371W, strain rom2, hits give low values 0.98 | S. cerevisiae deletion strains, locus YLR384C, strain iki3, hits give low values 0.986 | S. cerevisiae deletion strains, locus YLR418C, strain cdc73, hits give low values 0.991 | S. cerevisiae deletion strains, locus YML016C, strain PPZ1, hits give low values 1 | S. cerevisiae deletion strains, locus YML032C, strain rad52, hits give low values 0.977 | S. cerevisiae deletion strains, locus YML120C, strain ndi1, hits give low values 0.984 | S. cerevisiae deletion strains, locus YML124C, strain tub3, hits give low values 0.987 | S. cerevisiae deletion strains, locus YMR058W, strain fet3, hits give low values 0.985 | S. cerevisiae deletion strains, locus YMR078C, strain ctf18, hits give low values 0.977 | S. cerevisiae deletion strains, locus YMR125W, strain sto1, hits give low values 0.959 | S. cerevisiae deletion strains, locus YMR129W, hits give low values 0.993 | S. cerevisiae deletion strains, locus YMR205C, strain PFK2, hits give low values 0.956 | S. cerevisiae deletion strains, locus YMR223W, strain ubp8, hits give low values 0.983 | S. cerevisiae deletion strains, locus YMR231W, strain pep5, hits give low values 0.989 | S. cerevisiae deletion strains, locus YMR263W, strain SAP30, hits give low values 1.02 | S. cerevisiae deletion strains, locus YMR307W, strain GAS1, hits give low values 1.02 | S. cerevisiae deletion strains, locus YNL067W, strain RPL9B, hits give low values 1.03 | S. cerevisiae deletion strains, locus YNL071W, strain lat1, hits give low values 0.994 | S. cerevisiae deletion strains, locus YNL128W, strain TEP1, hits give low values 1.03 | S. cerevisiae deletion strains, locus YNL153C, strain GIM3, hits give low values 1.03 | S. cerevisiae deletion strains, locus YNL183C, strain NPR1, hits give low values 0.866 | S. cerevisiae deletion strains, locus YNL209W, strain ssb2, hits give low values 0.991 | S. cerevisiae deletion strains, locus YNL233W, strain BNI4, hits give low values 1.01 | S. cerevisiae deletion strains, locus YNL248C, strain rpa49, hits give low values 0.991 | S. cerevisiae deletion strains, locus YNL250W, strain rad50, hits give low values 0.971 | S. cerevisiae deletion strains, locus YNL271C, strain bni1, hits give low values 0.969 | S. cerevisiae deletion strains, locus YNL298W, strain CLA4, hits give low values 0.978 | S. cerevisiae deletion strains, locus YNL307C, strain MCK1, hits give low values 0.979 | S. cerevisiae deletion strains, locus YNL322C, strain KRE1 (second series), hits give low values 0.984 | S. cerevisiae deletion strains, locus YNL322C, strain KRE1, hits give low values 1.01 | S. cerevisiae deletion strains, locus YNR049C, strain mso1, hits give low values 0.983 | S. cerevisiae deletion strains, locus YNR052C, strain pop2, hits give low values 0.989 | S. cerevisiae deletion strains, locus YOL006C, strain TOP1, hits give low values 1.05 | S. cerevisiae deletion strains, locus YOL012C, strain htz1 0.817 | S. cerevisiae deletion strains, locus YOL147C, strain pex11, hits give low values 0.981 | S. cerevisiae deletion strains, locus YOR001W, strain rrp6, hits give low values 1.01 | S. cerevisiae deletion strains, locus YOR061W, strain CKA2, hits give low values 1.01 | S. cerevisiae deletion strains, locus YOR069W, strain VPS5, hits give low values 0.996 | S. cerevisiae deletion strains, locus YOR070C, strain gyp1, hits give low values 0.986 | S. cerevisiae deletion strains, locus YOR080W, strain dia2, hits give low values 0.981 | S. cerevisiae deletion strains, locus YOR083W, strain WHI5, hits give low values 1 | S. cerevisiae deletion strains, locus YOR106W, strain vam3, hits give low values 0.999 | S. cerevisiae deletion strains, locus YOR136W, strain idh2, hits give low values 0.992 | S. cerevisiae deletion strains, locus YOR144C, strain elg1, hits give low values 0.989 | S. cerevisiae deletion strains, locus YOR184W, strain ser1, hits give low values 0.967 | S. cerevisiae deletion strains, locus YOR231W, strain MKK1, hits give low values 0.926 | S. cerevisiae deletion strains, locus YOR265W, strain rbl2, hits give low values 0.99 | S. cerevisiae deletion strains, locus YOR270C, strain vph1, hits give low values 0.984 | S. cerevisiae deletion strains, locus YOR290C, strain snf2, hits give low values 0.992 | S. cerevisiae deletion strains, locus YOR316C, strain cot1, hits give low values 0.983 | S. cerevisiae deletion strains, locus YPL051W, strain arl3, hits give low values 0.991 | S. cerevisiae deletion strains, locus YPL055C, strain LGE1, hits give low values 1.06 | S. cerevisiae deletion strains, locus YPL078C, strain atp4, hits give low values 0.997 | S. cerevisiae deletion strains, locus YPL106C, strain sse1, hits give low values 0.966 | S. cerevisiae deletion strains, locus YPL240C, strain hsp82, hits give low values 0.998 | S. cerevisiae deletion strains, locus YPL241C, strain CIN2, hits give low values 1.01 | S. cerevisiae deletion strains, locus YPL256C, strain CLN2, hits give low values 0.935 | S. cerevisiae deletion strains, locus YPR119W, strain clb2, hits give low values 0.983 | S. cerevisiae deletion strains, locus YPR141C, strain kar3, hits give low values 0.976 | S. cerevisiae deletion strains, locus YPR163C, strain tif3, hits give low values 0.991 | S. cerevisiae deletion strains, locus YPR167C, strain met16, hits give low values 0.986 | S. cerevisiae deletion strains, strain wtn01, hits give low values 0.992 | S. cerevisiae strains, strain wild type, hits give low values 1.01
